Our source for the AC50 and outcome values is PubChem BioAssay (EPA / NIEHS).

Details in all cases: mRNA level, 48 h; actives raise or lower the signal
Read-out in experiment [1]: Cytochrome P450 2C19 (Homo sapiens) (UniProt P33261)
The experiment can be described thus: LTEA_HepaRG_CYP2C19: Life Technologies and Expression Analysis (LTEA) Assay for CYP2C19 using HepaRG (AID 2283482). The method in brief:
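Transcript levels of CYP2C19 were quantified by qRT-PCR after HepaRG cells were treated for 48 hours with test chemicals up to 100 uM (eight half-log concentrations, 0.5% DMSO vehicle). Gain or loss of signal was fitted relative to DMSO.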

Read-out in the next experiment: CYP2C9 (gene 1559)
In words: LTEA_HepaRG_CYP2C9: Life Technologies and Expression Analysis (LTEA) Assay for CYP2C9 using HepaRG (AID 2283484). The method in brief:
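HepaRG, 48 h dosing, 8-pt half-log series, top 100 uM, 0.5% DMSO vehicle. Read-out: CYP2C9 transcript by TaqMan qRT-PCR, housekeeping-normalized (ACTB/GAPDH/POLR2A). Gain or loss fitted vs DMSO baseline.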

Read-out in the next experiment: CYP2E1 (gene 1571)
The experiment can be described thus: LTEA_HepaRG_CYP2E1: Life Technologies and Expression Analysis (LTEA) Assay for CYP2E1 using HepaRG (AID 2283485). The method in brief:
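Readout is qRT-PCR of CYP2E1 mRNA, normalized to three housekeeping genes and fitted bidirectionally against 0.5% DMSO. HepaRG cells were dosed 48 h at eight concentrations, highest 100 uM with half-log dilutions.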

Read-out in the next experiment: CYP4A11 (gene 1579)
In words: LTEA_HepaRG_CYP4A11: Life Technologies and Expression Analysis (LTEA) Assay for CYP4A11 using HepaRG (AID 2283486). The method in brief: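 HepaRG, 48 h chem exposure, 8 conc (100 uM top, half-log), 0.5% DMSO vehicle; qRT-PCR readout, housekeeping-gene normalized; bidirectional curve fit vs DMSO baseline.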

Read-out in experiment [2]: Cytochrome P450 3A4 (Homo sapiens) (UniProt P08684)
The experiment can be described thus: LTEA_HepaRG_CYP3A4: Life Technologies and Expression Analysis (LTEA) Assay for CYP3A4 using HepaRG (AID 2283487). The procedure, abridged: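 Differentiated HepaRG cells, plated 48 h, then dosed 48 h in serum-free induction medium with 0.5% DMSO, 8 half-log concentrations up to 100 uM, duplicate. CYP3A4 mRNA by qRT-PCR, normalized to ACTB/GAPDH/POLR2A; bidirectional fit versus DMSO.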

Read-out in experiment [3]: DNA damage-inducible transcript 3 (DDIT3), DDIT3 (gene 1649)
The experiment can be described thus: LTEA_HepaRG_DDIT3: Life Technologies and Expression Analysis (LTEA) Assay for DNA damage-inducible transcript 3 (DDIT3) using HepaRG (AID 2283488). The method in brief: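 Cells are human HepaRG liver cells treated for 48 h with eight half-log concentrations up to 100 uM in 0.5% DMSO. Transcript levels come from qRT-PCR normalized to three housekeeping genes, with activity fitted in both directions relative to vehicle.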

Read-out in experiment [4]: Pro-epidermal growth factor (Homo sapiens) (UniProt P01133)
The experiment can be described thus: LTEA_HepaRG_EGF: Life Technologies and Expression Analysis (LTEA) Assay for Epidermal growth factor (EGF) using HepaRG (AID 2283489). The procedure, abridged: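 HepaRG, 48 h dosing, 100 uM top, half-log x8, 0.5% DMSO. Readout: TaqMan qRT-PCR (Fluidigm array), housekeeping-normalized. Gain or loss of signal fit vs DMSO.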

Read-out in experiment [5]: Ezrin (EZR), EZR (gene 7430)
The experiment can be described thus: LTEA_HepaRG_EZR: Life Technologies and Expression Analysis (LTEA) Assay for Ezrin (EZR) using HepaRG (AID 2283491). The method in brief: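 EZR transcript levels came from Fluidigm qRT-PCR and were normalized to three housekeeping genes after 48 h chemical exposure of HepaRG cells. Dosing used an 8-point half-log series with a 100 uM top concentration in 0.5% DMSO, tested in duplicate; both directions were fitted versus vehicle.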

Read-out in experiment [6]: Cytochrome P450 3A7 (Homo sapiens) (UniProt P24462)
The experiment can be described thus: LTEA_HepaRG_CYP3A7: Life Technologies and Expression Analysis (LTEA) Assay for CYP3A7 using HepaRG (AID 2283492). The method in brief:
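Human HepaRG liver cells, 48 h post-plating, switched to serum-free induction medium and exposed in duplicate for 48 h. Dosing: 100 uM top, half-log dilutions, 8 points, 0.5% DMSO vehicle. Read-out: CYP3A7 mRNA, gain or loss fitted against DMSO baseline.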

Read-out in the next experiment: CYP3A5 (gene 1577)
In words: LTEA_HepaRG_CYP3A5: Life Technologies and Expression Analysis (LTEA) Assay for CYP3A5 using HepaRG (AID 2283493). The procedure, abridged: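 Human HepaRG hepatic cells receive 48 h chemical treatment at eight concentrations (half-log steps from 100 uM) in 0.5% DMSO. Expression of CYP3A5 is quantified by Fluidigm qRT-PCR and normalized to three reference genes.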

Read-out in experiment [7]: Fatty Acid-Binding Protein 1 (FABP1), FABP1 (gene 2168)
The experiment can be described thus: LTEA_HepaRG_FABP1: Life Technologies and Expression Analysis (LTEA) Assay for Fatty Acid-Binding Protein 1 (FABP1) using HepaRG (AID 2283494). The method in brief:
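qRT-PCR readout of FABP1 transcript (normalized to three housekeeping genes) after 48 h chemical exposure of HepaRG cells; eight concentrations, half-log steps, max 100 uM, 0.5% DMSO vehicle; gain or loss fitted relative to DMSO baseline.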

Read-out in experiment [8]: Cytochrome P450 4A22 (Homo sapiens) (UniProt Q5TCH4)
In words: LTEA_HepaRG_CYP4A22: Life Technologies and Expression Analysis (LTEA) Assay for Cytochrome P450 4A22 (CYP4A22) using HepaRG (AID 2283495). The procedure, abridged:
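Readout is CYP4A22 transcript induction or loss, quantified by qRT-PCR and normalized to ACTB, GAPDH and POLR2A. Human HepaRG cells receive test chemicals for 48 h at eight half-log concentrations from 100 uM in 0.5% DMSO.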

Read-out in experiment [9]: Cytochrome P450 7A1 (Homo sapiens) (UniProt P22680)
In words: LTEA_HepaRG_CYP7A1: Life Technologies and Expression Analysis (LTEA) Assay for Cytochrome P450 7A1 (CYP7A1) using HepaRG (AID 2283496). The method in brief:
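HepaRG, 48 h exposure, 8-pt half-log series from 100 uM, 0.5% DMSO vehicle, duplicates. Readout: TaqMan qRT-PCR mRNA vs three housekeeping genes; bidirectional curve fit against DMSO baseline.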

Read-out in experiment [10]: Glutathione S-Transferase (GSTA2), GSTA2 (gene 2939)
The experiment can be described thus: LTEA_HepaRG_GSTA2: Life Technologies and Expression Analysis (LTEA) Assay for Glutathione S-Transferase (GSTA2) using HepaRG (AID 2283497). The procedure, abridged:
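qRT-PCR readout of GSTA2 transcript, normalized to three housekeeping genes, fitted bidirectionally against 0.5% DMSO baseline. Differentiated HepaRG cells received compound for 48 h at 8 concentrations (top 100 uM, half-log steps).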

Read-out in experiment [11]: Glutamate-cysteine ligase catalytic (GCLC), GCLC (gene 2729)
The experiment can be described thus: LTEA_HepaRG_GCLC: Life Technologies and Expression Analysis (LTEA) Assay for Glutamate-cysteine ligase catalytic (GCLC) using HepaRG (AID 2283498). The procedure, abridged: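 HepaRG, 48 h exposure, 8-pt half-log series from 100 uM, 0.5% DMSO vehicle; TaqMan qRT-PCR for GCLC mRNA, housekeeping-normalized; bidirectional curve fit vs DMSO baseline.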

Read-out in experiment [12]: growth arrest and DNA damage 45 (GADD45G), GADD45G (gene 10912)
In words: LTEA_HepaRG_GADD45G: Life Technologies and Expression Analysis (LTEA) Assay for growth arrest and DNA damage 45 (GADD45G) using HepaRG (AID 2283499). The procedure, abridged: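 Gain or loss of GADD45G mRNA, quantified by TaqMan qRT-PCR against three housekeeping genes, is fitted in both directions relative to 0.5% DMSO. Human HepaRG cultures receive test chemical for 48 h at up to 100 uM.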

Read-out in experiment [13]: Glutamate-cysteine ligase regulatory (GCLM), GCLM (gene 2730)
In words: LTEA_HepaRG_GCLM: Life Technologies and Expression Analysis (LTEA) Assay for Glutamate-cysteine ligase regulatory (GCLM) using HepaRG (AID 2283500). The procedure, abridged: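 Endpoint is GCLM transcript level by qRT-PCR, normalized to three housekeeping genes, after 48 h chemical exposure of human HepaRG cells (0.5% DMSO vehicle, top 100 uM, half-log dilutions). Fitting was bidirectional relative to DMSO.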

Read-out in experiment [14]: Glutathione S-transferase M3 (GSTM3), GSTM3 (gene 2947)
The experiment can be described thus: LTEA_HepaRG_GSTM3: Life Technologies and Expression Analysis (LTEA) Assay for Glutathione S-transferase M3 (GSTM3) using HepaRG (AID 2283501). The method in brief:
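HepaRG, plated 48 h, then serum-free induction medium; test chemical 48 h, duplicate; 100 uM top, half-log x8, 0.5% DMSO. Read-out: GSTM3 mRNA (TaqMan qRT-PCR, Fluidigm array). Bidirectional fit vs DMSO.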

Read-out in the next experiment: CYP2C8 (gene 1558)
In words: LTEA_HepaRG_CYP2C8: Life Technologies and Expression Analysis (LTEA) Assay for CYP2C8 using HepaRG (AID 2283483). The procedure, abridged:
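HepaRG (human liver line), 48 h chemical exposure, 8-pt half-log series from 100 uM, 0.5% DMSO vehicle. Readout: CYP2C8 transcript by qRT-PCR, housekeeping-normalized. Bidirectional fit vs DMSO baseline.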

Read-out in experiment [15]: Early growth response protein 1 (EGR1) transcription factor, EGR1 (gene 1958)
The experiment can be described thus: LTEA_HepaRG_EGR1: Life Technologies and Expression Analysis (LTEA) Assay for Early growth response protein 1 (EGR1) transcription factor using HepaRG (AID 2283490). The method in brief:
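HepaRG, 48 h exposure, 8-pt half-log series from 100 uM, 0.5% DMSO vehicle; EGR1 transcript by TaqMan qRT-PCR (Fluidigm array), housekeeping-normalized; bidirectional fit relative to DMSO baseline.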

Each structure is given as a SMILES string. More than one record can exist for a structure, and the calls need not agree. The source made the active and inactive calls. The calls were made as follows: active = hit-call score of the fitted dose curve at least 0.9, where 1 is the maximum; inactive = score below 0.9.

Cytochrome P450 3A7 (Homo sapiens), sequence (P24462 whole entry, looked up): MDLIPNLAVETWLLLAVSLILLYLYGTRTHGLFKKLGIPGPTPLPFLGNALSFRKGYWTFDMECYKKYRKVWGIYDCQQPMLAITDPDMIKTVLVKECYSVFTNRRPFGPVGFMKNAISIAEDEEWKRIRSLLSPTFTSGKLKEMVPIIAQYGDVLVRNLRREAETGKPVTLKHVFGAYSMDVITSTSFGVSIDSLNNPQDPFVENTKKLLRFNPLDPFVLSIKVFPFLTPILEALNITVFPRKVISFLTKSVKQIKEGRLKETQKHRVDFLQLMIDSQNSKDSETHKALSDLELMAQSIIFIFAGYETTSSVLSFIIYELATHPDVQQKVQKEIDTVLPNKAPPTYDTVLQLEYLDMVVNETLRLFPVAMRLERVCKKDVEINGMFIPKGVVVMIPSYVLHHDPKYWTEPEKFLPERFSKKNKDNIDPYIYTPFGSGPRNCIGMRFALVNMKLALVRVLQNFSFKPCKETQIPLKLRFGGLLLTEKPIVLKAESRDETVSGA
Cytochrome P450 3A4 (Homo sapiens), sequence (P08684 whole entry, looked up): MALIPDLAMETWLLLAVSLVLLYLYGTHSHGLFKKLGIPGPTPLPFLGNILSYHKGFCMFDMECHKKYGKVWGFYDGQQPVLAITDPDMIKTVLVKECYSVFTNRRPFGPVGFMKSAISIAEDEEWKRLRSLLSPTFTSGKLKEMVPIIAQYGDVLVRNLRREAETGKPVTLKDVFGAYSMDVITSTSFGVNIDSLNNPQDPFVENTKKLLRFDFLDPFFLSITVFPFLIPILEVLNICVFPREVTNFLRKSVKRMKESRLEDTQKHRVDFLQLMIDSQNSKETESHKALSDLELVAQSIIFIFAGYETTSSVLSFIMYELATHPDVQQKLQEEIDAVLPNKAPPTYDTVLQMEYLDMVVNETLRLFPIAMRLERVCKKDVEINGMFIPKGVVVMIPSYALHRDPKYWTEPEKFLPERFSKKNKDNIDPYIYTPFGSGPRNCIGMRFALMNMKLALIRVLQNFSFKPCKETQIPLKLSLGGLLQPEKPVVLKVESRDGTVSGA
Cytochrome P450 2C19 (Homo sapiens), sequence (P33261 whole entry, looked up): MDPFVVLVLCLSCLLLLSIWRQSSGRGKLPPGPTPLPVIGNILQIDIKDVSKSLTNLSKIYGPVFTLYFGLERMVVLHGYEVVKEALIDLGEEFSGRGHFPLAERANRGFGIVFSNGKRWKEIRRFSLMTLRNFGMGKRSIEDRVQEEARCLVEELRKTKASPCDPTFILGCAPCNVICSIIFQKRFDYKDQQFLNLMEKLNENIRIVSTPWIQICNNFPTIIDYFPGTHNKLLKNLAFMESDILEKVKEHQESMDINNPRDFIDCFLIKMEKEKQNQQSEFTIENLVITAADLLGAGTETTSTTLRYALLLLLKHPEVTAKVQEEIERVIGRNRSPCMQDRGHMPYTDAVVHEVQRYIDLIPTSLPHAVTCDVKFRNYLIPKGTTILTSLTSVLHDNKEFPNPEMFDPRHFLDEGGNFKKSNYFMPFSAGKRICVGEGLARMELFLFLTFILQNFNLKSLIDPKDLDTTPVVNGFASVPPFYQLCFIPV

For orientation: AC50 means the concentration at which the activity in the assay is half-maximal. Turning to `CC(C)[C@H](C(=O)O[C@H](C#N)c1cccc(Oc2ccccc2)c1)c1ccc(Cl)cc1`, the AC50 in experiment [1] was 34.2 µM (active); in the experiment with CYP2E1 (gene 1571) it was 50 µM (active); in experiment [2], 10.5 µM (active). Also, the result (with CYP2C9 (gene 1559); in the experiment with CYP4A11 (gene 1579); in experiment [3]; in experiment [4]; in experiment [5]; in [6]) was inactive. For the same compound, the call (in the experiment with CYP3A5 (gene 1577); in [7]; in experiment [8]; in experiment [9]; in [10]; in [11]) was inactive. Further, the outcome in experiment [12], in [13] and in experiment [14] was inactive.
With `FC(F)C(F)(F)OCC(Cn1cncn1)c1ccc(Cl)cc1Cl` (stereo unspecified), the AC50 is 34.8 µM (active) in experiment [1]; 24.6 µM (active) with CYP2C8 (gene 1558); 16.1 µM (active) with CYP2E1 (gene 1571); 28.8 µM (active) with CYP4A11 (gene 1579); 35.2 µM (active) in experiment [2]; 28.7 µM (active) in experiment [3]. The concentration at half-maximal activity (AC50) in experiment [15] is 11.1 µM (active); in experiment [6] it was 49.8 µM (active); with CYP3A5 (gene 1577), 83 µM (active); in experiment [7] it was 34.8 µM (active); in experiment [8], 16.6 µM (active); in experiment [9] it was 44.6 µM (active). Moreover, the half-maximal activity concentration (AC50) in [12] is 11.1 µM (active); in experiment [13] it was 13 µM (active); in experiment [14], 73.6 µM (active). Further, the compound was called inactive in experiment [4] and in [11].
Regarding `CN(C)[C@@H]1C(=O)C(C(N)=O)=C(O)[C@@]2(O)C(=O)C3=C(O)c4c(O)cccc4[C@@](C)(O)[C@H]3[C@H](O)[C@@H]12`, the compound was called inactive (with CYP2C8 (gene 1558); with CYP2C9 (gene 1559); in the experiment with CYP2E1 (gene 1571); in the experiment with CYP4A11 (gene 1579); in [2]; in [3]). Also, the compound was classed as inactive (in experiment [4]; in [15]; in experiment [5]; in [6]; in the experiment with CYP3A5 (gene 1577); in experiment [7]). Also, the compound was classed as inactive in experiment [8], in [9], in experiment [11], in experiment [12], in experiment [13] and in experiment [14]. Besides, the AC50 with CYP2E1 (gene 1571) is 50 µM (active); with CYP4A11 (gene 1579), 38.6 µM (active); in experiment [8] it was 50 µM (active).
